Screening data: PubChem, National Center for Advancing Translational Sciences (NCATS)
Hits are enriched below; roughly 19% of the tested compounds scored in any of these assays.
DT40 TDP1 no CPT: qHTS for Inhibitors of human tyrosyl-DNA phosphodiesterase 1 (TDP1): qHTS in cells in absence of CPT. DT40 Tdp1-/- hTDP1 cells, no CPT, ATP luminescence, 48 h. Potency, µM (highest dose often 46.2 µM), inactives show at the highest dose activity change, negative = growth inhibition, actives largely listed as inhibitors. 420,000 tested, 15% active; also: potency is read from the fitted curve at half-maximal effect; % is scaled to controls: 0 for no effect and ±100 for the full control effect; nearly all actives have a fitted effect of over 55% in size
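A cellular qHTS used chicken DT40 cells lacking endogenous Tdp1 but carrying stably transfected human TDP1. Compounds were applied without camptothecin, and cell growth kinetics were judged by ATP-dependent luminescence after ≥48 hr.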
IL1B secr inh: blocks inflammasome-driven IL-1 beta release | THP-1 LPS/ATP IL-1B secretion, AlphaLISA, 16 h; active compounds read low | 360,000 tested, 4.7% active | activity change, % at 57.5 µM; in the data active = activity change below about -50%; inconclusive = mostly about -30% to -49%; also: % is scaled to controls: 0 for no effect and ±100 for the full control effect
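Secreted IL-1B measured by AlphaLISA bead assay after 16 h compound exposure of THP-1 cells; compounds (final up to 57.5 uM) added 1 h before LPS (250 ng/mL) and ATP (1.25 mM) stimulation; lower signal means less secretion.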
TDP1 inh: inhibitors of human tyrosyl-DNA phosphodiesterase TDP1; recombinant TDP1, AlphaScreen DNA substrate cleavage; Potency, µM (top dose mostly 130 µM), inactives show at the highest dose activity change, negative = inhibition, hits mostly inhibitors; 350,000 tested, 0.28% active; AID 485290; also: potency is read from the fitted curve at half-maximal effect; % is scaled to controls: 0 for no effect and ±100 for the full control effect; nearly all actives have a fitted effect of over 40% in size
Target sequence (Q9NUW8 whole entry, looked up): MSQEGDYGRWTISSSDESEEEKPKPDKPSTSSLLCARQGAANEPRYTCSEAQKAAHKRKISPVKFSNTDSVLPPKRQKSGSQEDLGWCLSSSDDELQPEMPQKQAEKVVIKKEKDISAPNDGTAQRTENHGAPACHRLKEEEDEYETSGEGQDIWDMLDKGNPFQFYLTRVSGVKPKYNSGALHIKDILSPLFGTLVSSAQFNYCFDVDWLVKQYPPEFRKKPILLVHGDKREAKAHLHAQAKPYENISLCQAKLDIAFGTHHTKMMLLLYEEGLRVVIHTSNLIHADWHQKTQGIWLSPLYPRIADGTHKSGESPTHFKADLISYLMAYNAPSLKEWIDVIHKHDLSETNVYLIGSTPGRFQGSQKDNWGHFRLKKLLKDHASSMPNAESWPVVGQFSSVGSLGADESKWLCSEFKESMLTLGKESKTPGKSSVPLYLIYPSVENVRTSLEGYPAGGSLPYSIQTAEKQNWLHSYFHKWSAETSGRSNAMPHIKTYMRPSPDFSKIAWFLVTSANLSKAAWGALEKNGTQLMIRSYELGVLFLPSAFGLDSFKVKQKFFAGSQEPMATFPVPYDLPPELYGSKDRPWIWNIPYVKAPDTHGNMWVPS
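Recombinant human Tdp1 (E. coli-expressed, 1 nM final) preincubated with compounds 15 min at room temperature, then 5'-biotin/3'-phosphotyrosine-FITC DNA substrate (15 nM final) added for 5 min. AlphaScreen beads (10 ug/ml final) added 10 min; cleavage lowers signal.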
HepG2 viability: kills HepG2 cells in TGF-b inhibitor counter-screen; 410,000 tested, 0.76% active; HepG2 CAGA-GFP viability, ATP luminescence, 18 h; Potency, µM (highest dose often 46.1 µM), without a hit: top-dose activity change, negative = cytotoxicity, usual class: cytotoxic; AID 588856; also: potency is read from the fitted curve at half-maximal effect
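CellTiter-Glo luminescence gave cytotoxicity after 18 hours at 37 degrees C. The cells were HepG2 CAGA-GFP in 1% FBS DMEM, stimulated with 500 pg/mL TGF-beta after compound addition. %Activity was normalised to no-cell wells (complete cell-killing) and DMSO (no toxicity), and curves were fitted and classified.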
DT40 TDP1 CPT: DT40-hTDP1 cell growth loss with CPT. chicken DT40 Tdp1-/-;hTDP1 cells + 20 nM CPT, ATP luminescence, 48 h. Potency, µM (doses to about 46.2 µM), inactives show at the highest dose activity change, negative = growth inhibition, actives largely listed as inhibitors. 420,000 tested, 12% active. AID 686979; also: potency is read from the fitted curve at half-maximal effect; % is scaled to controls: 0 for no effect and ±100 for the full control effect; nearly all actives have a fitted effect of over 55% in size
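Chicken DT40 Tdp1-/- cells complemented with human TDP1, 400 cells/well, exposed to compounds plus 20 nM camptothecin for at least 48 h at 37 C; viability read as ATP content by CellTiter-Glo luminescence.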
TGFb inhibitor: blocks TGF-b signaling; 410,000 tested, 1.2% active; Potency, µM (top dose mostly 46.1 µM), for inactives: at the top dose activity, negative = inhibition, usual class: inhibitors; AID 588855; HepG2 CAGA-GFP TGF-b/SMAD3 reporter, GFP fluorescence, 18 h; TGF-beta stimulated, 500 pg/mL final; also: potency is read from the fitted curve at half-maximal effect; % is scaled to controls: 0 for no effect and ±100 for the full control effect; nearly all actives have a fitted effect of over 65% in size
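Using HEPG2 CAGA-GFP reporter cells at 1000 cells/well, we pinned test compounds, stimulated with recombinant TGF-beta (500 pg/mL final) and measured total well GFP after 18 h.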
* = called active by the depositor; [ ] = another dose, or the depositor's remark. Unless noted, calls follow the shape of the dose curve; as a rule, active = well fitted curve in the direction sought with a large enough effect; inconclusive = small, poorly fitted or top-dose-only effect, or another doubt; inactive = no such curve, though single readings can be large; an effect the other way counts as inactive or inconclusive.

Screening COC(=O)c1ccc(N2CCN(c3ccccc3)CC2)c(N)c1 returned DT40 TDP1 no CPT inconclusive, IL1B secr inh 7, HepG2 viability -19%, DT40 TDP1 CPT inconclusive and TGFb inhibitor 4%.
Screening CCN(C(=O)CN1C(=O)NC(c2ccccc2)(c2ccc(C)c(C)c2)C1=O)C1CCCCC1 (centres undefined) returned DT40 TDP1 no CPT inconclusive, IL1B secr inh 0, TDP1 inh 1%, HepG2 viability -32%, DT40 TDP1 CPT 16µM* and TGFb inhibitor inconclusive.
`COc1ccc(NS(=O)(=O)c2ccc(NC(=S)NC(=O)C(C)C)cc2)cc1` gave DT40 TDP1 no CPT 16µM*, IL1B secr inh 0, TDP1 inh 3%, HepG2 viability 0%, DT40 TDP1 CPT 18µM* and TGFb inhibitor 4%.
`O=C(Nc1ccccn1)c1ccccc1` gave DT40 TDP1 no CPT -4%, IL1B secr inh -3, HepG2 viability -20%, DT40 TDP1 CPT 4% and TGFb inhibitor -17%.
CCOC(=O)c1ccc(CN(Cc2ccc(F)cc2)S(=O)(=O)c2cc(C(=O)Nc3ccccc3CC)ccc2F)cc1 was read as DT40 TDP1 no CPT -14%, TDP1 inh 5%, HepG2 viability -25%, DT40 TDP1 CPT inconclusive and TGFb inhibitor 1%.
For C=CC[C@@H]1C=C[C@H](O/N=C(\C)CCN2CCc3nc(-c4ccccc4)c(-c4ccccc4)cc3C2)[C@H](CO)O1 the results were TDP1 inh 6%[21 µM].
`Cc1cc(OCC(=O)N(Cc2ccco2)c2c(N)n(Cc3ccccc3)c(=O)[nH]c2=O)ccc1Cl` gave DT40 TDP1 no CPT inconclusive, IL1B secr inh -23, TDP1 inh 0%, HepG2 viability -33%, DT40 TDP1 CPT 26µM* and TGFb inhibitor inconclusive.
Screening CC(=O)NCCC(=O)N1CCc2c([nH]c3ccccc23)C1c1cccc(Cl)c1 (centres undefined) returned DT40 TDP1 no CPT 15µM*, IL1B secr inh 0, TDP1 inh 4%, HepG2 viability -7%, DT40 TDP1 CPT inconclusive and TGFb inhibitor -3%.
Screening CCCCNC(=O)c1onc(CSc2ccc(C)c(C)c2)c1C(=O)O returned DT40 TDP1 no CPT -1%, IL1B secr inh -4, TDP1 inh -5%, HepG2 viability -16%, DT40 TDP1 CPT -13% and TGFb inhibitor -20%.
For CCN(CC)c1ccc(S(=O)(=O)N2CCOCC2)cc1NC(=O)Cn1nc(C)c([N+](=O)[O-])c1C the results were DT40 TDP1 no CPT inconclusive, IL1B secr inh 2, TDP1 inh 2%, HepG2 viability -22%, DT40 TDP1 CPT inconclusive and TGFb inhibitor -6%.
`O=C(c1ccc(C(F)(F)F)cc1)N1CCC(=O)N(C(COCc2ccc(C(F)(F)F)cc2)Cc2ccccc2)CC1` (centres undefined) gave DT40 TDP1 no CPT 18µM*, IL1B secr inh -82*, TDP1 inh -3%, HepG2 viability 5%, DT40 TDP1 CPT inconclusive and TGFb inhibitor inconclusive.
`CCc1ccc(NC(=O)CN2C(C(=O)OC)=C(c3ccccc3)c3ccccc3S2(=O)=O)cc1` gave DT40 TDP1 no CPT -29%, TDP1 inh 4%, HepG2 viability -18%, DT40 TDP1 CPT 0% and TGFb inhibitor -2%.
CCOC(=O)C1CCN(C(=O)CSc2n[nH]c(-c3ccccc3)n2)CC1 was read as DT40 TDP1 no CPT inconclusive, TDP1 inh 3%, HepG2 viability -32%, DT40 TDP1 CPT -23% and TGFb inhibitor inconclusive.
`Cc1cc(OCc2cc(C(=O)N(C)C(C)c3ccccn3)no2)cc(C)c1Cl` (centres undefined) gave DT40 TDP1 no CPT inconclusive, IL1B secr inh -12, TDP1 inh -6%, HepG2 viability -23%, DT40 TDP1 CPT 18µM* and TGFb inhibitor -1%.
Screening O=c1c(Cl)c(Cl)cnn1Cc1nnc(-c2ccccc2Br)o1 returned DT40 TDP1 no CPT 1.8µM*, IL1B secr inh -96*, TDP1 inh 3%, HepG2 viability -85%, DT40 TDP1 CPT 4.1µM* and TGFb inhibitor 16µM*.
`Cc1ccc(NC(=S)NC(=O)c2ccc(F)cc2)cc1S(=O)(=O)Nc1cccc(Cl)c1` gave DT40 TDP1 no CPT 5.8µM*, IL1B secr inh inconclusive, TDP1 inh -5%, HepG2 viability -24%, DT40 TDP1 CPT 5.2µM* and TGFb inhibitor -29%.
COCCCNC(=O)c1cccc2c(-c3ccc(OC)cc3C)coc12 was read as DT40 TDP1 no CPT inconclusive, IL1B secr inh -6, HepG2 viability -20%, DT40 TDP1 CPT 18µM* and TGFb inhibitor -2%.
Cc1ccc2c(c1)C(=O)C(=O)N2Cc1ccc(OC(C)C)cc1 was read as DT40 TDP1 no CPT 0.058µM*, TDP1 inh 5%, HepG2 viability -48%, DT40 TDP1 CPT 0.0073µM* and TGFb inhibitor 10µM*.
For Cc1ccc2c(c1)N(C(=O)CCC(=O)NCc1cccc(Cl)c1)CC(C)O2 (centres undefined) the results were DT40 TDP1 no CPT 16µM*, IL1B secr inh inconclusive, HepG2 viability 7%, DT40 TDP1 CPT inconclusive and TGFb inhibitor -7%.
COc1ccccc1NC(=O)c1ccc(NC(=O)CN(C)Cc2ccccc2F)cc1 was read as DT40 TDP1 no CPT 23µM*, TDP1 inh 12%, HepG2 viability -8%, DT40 TDP1 CPT -8% and TGFb inhibitor -7%.
For CCOC(=O)c1c(C)oc2c1c(CN1CCN(C(=O)OCC)CC1)c(O)c1ccccc12 the results were DT40 TDP1 no CPT 21µM*, IL1B secr inh inconclusive, TDP1 inh 5%, HepG2 viability -43%, DT40 TDP1 CPT inconclusive and TGFb inhibitor inconclusive.
For O=C(CSc1nc(-c2ccc(F)cc2)nc2ccc(F)cc12)Nc1cccc(C(=O)O)c1 the results were DT40 TDP1 no CPT -25%, IL1B secr inh 16, TDP1 inh 25µM*, HepG2 viability 2%, DT40 TDP1 CPT 1% and TGFb inhibitor 2%.
For Cc1c(Cl)cccc1NC(=S)N=Nc1c(O)n(CN2CCOCC2)c2ccccc12 the results were DT40 TDP1 no CPT 1.5µM*, IL1B secr inh 3, TDP1 inh 8%, HepG2 viability -27%, DT40 TDP1 CPT 5.8µM* and TGFb inhibitor 5µM*.
For COc1ccc(OCCn2nnc3sc4c(c3c2=O)CCC(C(C)(C)C)C4)cc1 (centres undefined) the results were DT40 TDP1 no CPT inconclusive, TDP1 inh 7%, HepG2 viability 0%, DT40 TDP1 CPT inconclusive and TGFb inhibitor 7%.
`COc1cccc(-c2nc(=S)c3c(o2)CCCC3)c1` gave DT40 TDP1 no CPT -19%, IL1B secr inh -10, TDP1 inh 0%, HepG2 viability -17%, DT40 TDP1 CPT -13% and TGFb inhibitor 0%.
